# Data published in PubChem BioAssay (NCI).
# About 83,000 compounds went through this panel and 20% of them were active in at least one assay; those are over-represented in the sample as a whole.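 96-well plates, one dose, 48 hours. Percent growth reported; active if below 10.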 Unmarked numbers belong to inactive results. Activity calls are given as the source filed them.
# Test system: BT-549 breast
# Test: NCI-60 one-dose screen, 48 h (100 = growth as untreated, 0 = no growth, -100 = all killed)
# Conditions: 10 µM unless noted
row,Structure (SMILES),growth
1,COC(=O)c1cc(Br)ccc1O,103%
2,COc1ccc(-c2cc(-c3ccccc3)nc(N3CCN(CCNc4ccnc5cc(Cl)ccc45)CC3)n2)cc1,72.8%
3,CCCCNC(=O)Oc1ccc(/C(=C(/C)Cc2ccc(OC)cc2)c2ccc(OCCN3CCCCCC3)cc2)cc1,93.2%
4,O=C(N=Nc1c(O)[nH]c2ccccc12)Nc1ccc(F)cc1,89.6%
5,O=[N+]([O-])c1ccc(-c2cn3nc(-c4c[nH]c5ccccc45)sc3n2)cc1,99.5%
6,CN(C)c1ccc(/C=C(\C#N)c2cc3ccccc3[nH]2)cc1,42.4%
7,CC(=O)/C(=C/c1ccc([N+](=O)[O-])cc1)C(=O)c1ccccc1,89.8%
8,CCOC(=O)c1nn(CC(O)c2ccccc2)c(NC(=O)Nc2cccc(F)c2)c1C (centres undefined),101%
9,CO[C@H](C(=O)[C@@H](O)[C@@H](C)O)[C@@H]1Cc2cc3cc(O[C@H]4C[C@@H](O[C@H]5C[C@@H](O)[C@H](O)C(C)O5)[C@H](O)C(C)(O)O4)cc(O)c3c(O)c2C(=O)[C@H]1O[C@H]1C[C@@H](O[C@H]2C[C@@H](O[C@H]3C[C@@H](OC)[C@H](O)C(C)O3)[C@@H](O)C(C)O2)[C@H](O)C(C)O1 (some centres undefined),4.37% (active)
10,CCN(CC)CCCN1C(=O)c2c(c(C)c3c(oc4ccc(O)cc43)c2C)C1=O,96.6%
11,O=C(Nc1ccccc1N1CCCC1=O)c1oc2ccc(F)cc2c1-c1cnn(-c2ccccc2)c1,56.7% [50 µM]
12,O=C(C1CCCCC1)[C@@H]1[C@]2(C(=O)NC3CCCCC32)[C@@H]2CCCN2[C@@]12C(=O)NC1CCC(Cl)CC12 (some centres undefined),-91.6% [100 µM] (active)
13,C=C(C)[C@@H]1CC[C@]2(COC(C)=O)CC[C@]3(C)[C@H](CC[C@@H]4[C@@]5(C)CCCN(C(C)=O)C(C)(C)[C@@H]5CC[C@]43C)[C@@H]12,88.6%

# Test system: MDA-MB-435 melanoma
# Test: as above
# Conditions: 10 µM unless noted
row,Structure (SMILES),growth
1,Cc1ncc(C(=O)Nc2ccc(CN3CCN(C)CC3)c(C(F)(F)F)c2)cc1C#Cc1cnc(N)c2ncccc12,-66.5% (active)
2,COc1ccc(C(=O)N2c3ccccc3Sc3ccccc32)c(C(F)(F)F)c1,-25% (active)
3,Cc1ccc(Cl)cc1NC(=O)c1sc2nc3c(cc2c1N)C(=O)CCC3,-3.04% (active)
4,Oc1c(CN2CCCC2)cc(CSCc2ccccc2)c2cccnc12,21.2%
5,CCOC(=O)CC1CSC(Nc2ccccc2)=N1 (centres undefined),105%
6,C#CCNC(=O)[C@]1(C)CCC[C@@]2(C)[C@H]1CC=C1C=C(C(C)C)CC[C@@H]12,104%
7,CCCCNC(=O)Oc1ccc(/C(=C(/C)Cc2ccc(OC)cc2)c2ccc(OCCN3CCCCC3)cc2)cc1,67.8%
8,COc1cccc(/C=C/C(=O)c2cc3c(N)c(C(=O)Nc4cccc5ccccc45)sc3nc2C)c1,-50.7% (active)
9,COc1cc2c(cc1OCCCCN1CCN(C(=S)SCCC(C#N)(c3ccccc3)c3ccccc3)CC1)N=C[C@@H]1CCCN1C2=O,-17% (active)
10,CN1C(=O)/C(=C/c2ccc(C(=O)Nc3ncc(Cc4cccc(Cl)c4)s3)cc2)SC1=S,5.05% (active)
11,Cc1ccc(C(=O)c2ccc(CC(=O)NN3C(=O)c4ccccc4C3=O)n2C)cc1,99.6%
12,Cn1c(=O)c2[nH]c(SCC(=O)Nc3ccc(C(=O)/C=C/c4ccccc4Cl)cc3)nc2n(C)c1=O,92%
13,Nc1[nH]c(=S)nc2oc(-c3ccccc3)c(-c3ccccc3)c12,104%
14,O=S(=O)(Oc1ccc(Br)cc1)c1ccc(Cl)cc1,104%
15,COC(=O)N1CC(Oc2ccccn2)C2CC1c1ccccc1O2 (centres undefined),105%
16,COc1ccc(/C(C)=C(\c2ccc(Cl)cc2)c2ccc(OCCN3CCCCC3)cc2)cc1,58%
17,Cc1ccc2nc(-c3ccc(C(=O)NNC(=S)Nc4ccccc4)cc3)[nH]c2c1,97.8%
18,O=S(=O)(NCCCNc1nccc(-c2c(-c3cccc(F)c3)nc3occn23)n1)c1ccc(F)cc1,25.6%
19,Cc1nc2sc(C(=O)Nc3cccc(Br)c3C)c(N)c2cc1C(O)c1ccccc1 (centres undefined),3.98% (active)
20,CC1(C)N=C(N)N=C(N)N1c1ccc(CCCCc2ccccc2)c(Cl)c1,27.8%
21,CCCCNC(=O)c1cc([N+](=O)[O-])cc(C2CCCCC2)c1O,33.3%
